Sfp PPTase inh = inhibitors of Bacillus subtilis Sfp phosphopantetheinyl transferase. Q9F4F7. Biochemical Sfp PPTase activity, qHTS. Potency, µM, usual class: inhibitors. 310,000 compounds, 3.5% hits. AID 1490;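 further: the enzyme is Sfp with the accession as filed and its product quenches rhodamine fluorescence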
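Buffer: 50 mM Hepes-Na pH 7.6, 10 mM MgCl2, 0.01% Nonidet P-40, 0.01% BSA. Enzyme 15 nM, pre-exposed to compound 15 min; substrates then added and fluorescence change tracked over 30 min.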
VDR inh = blocks the human vitamin D receptor; P11473; Potency, µM, hits mostly inhibitors; 400,000 compounds, 0.93% hits; AID 504847; VDR-SRC2-3 peptide fluorescence polarization, 2 h
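Measured by FP: displacement of SRC2-3 coactivator peptide from VDR by library compounds, following a two-hour ambient incubation.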
PLK1 PBD block = blocks phosphopeptide binding to human PLK1 polo-box domain; Plk1 PBD binding of FITC phosphopeptide, fluorescence polarization; Potency, µM, actives largely listed as inhibitors; 360,000 compounds, 2.8% hits; further: series mostly up to about 57 µM; nearly all actives have a fitted effect of over 65% in size
Target sequence (P53350 whole entry, looked up, the tested form may be a part): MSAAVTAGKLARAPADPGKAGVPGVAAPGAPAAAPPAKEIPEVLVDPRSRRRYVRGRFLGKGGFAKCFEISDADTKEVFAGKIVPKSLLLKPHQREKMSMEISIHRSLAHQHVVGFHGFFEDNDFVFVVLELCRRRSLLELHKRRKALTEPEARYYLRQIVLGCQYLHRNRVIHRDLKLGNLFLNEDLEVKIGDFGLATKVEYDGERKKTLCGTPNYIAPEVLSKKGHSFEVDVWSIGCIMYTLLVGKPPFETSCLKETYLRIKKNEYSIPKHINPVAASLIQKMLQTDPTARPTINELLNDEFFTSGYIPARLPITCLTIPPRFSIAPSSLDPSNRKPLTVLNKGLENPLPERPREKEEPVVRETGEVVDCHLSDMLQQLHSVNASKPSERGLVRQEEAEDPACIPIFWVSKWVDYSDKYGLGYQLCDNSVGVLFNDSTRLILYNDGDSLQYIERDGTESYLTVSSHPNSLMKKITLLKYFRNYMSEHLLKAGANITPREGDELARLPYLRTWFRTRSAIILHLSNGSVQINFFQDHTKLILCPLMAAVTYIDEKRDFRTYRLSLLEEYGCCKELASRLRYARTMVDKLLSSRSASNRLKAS
Tau FP inhib = tau fibrillization inhibition (FP) | P10636 | K18 P301L tau heparin fibrillization, Alexa594 FP, 6 h | Potency, µM (series often up to 57.7 µM), usual class: inhibitors | 280,000 compounds, 0.39% hits | AID 1468; further: nearly all actives have a fitted effect of over 55% in size
Target sequence (P10636 561-689 P618L limits assumed): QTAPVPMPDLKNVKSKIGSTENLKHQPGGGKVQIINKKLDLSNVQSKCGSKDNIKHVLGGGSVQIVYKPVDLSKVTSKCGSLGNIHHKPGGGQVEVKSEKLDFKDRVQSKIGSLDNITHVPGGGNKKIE
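Human tau K18 […] P301L fragment, 15 uM unlabeled plus 0.24 uM Alexa 594-labeled tau (final), with compound and 20 uM heparin in 100 mM sodium acetate pH 7; 6 hr at 37 C, then Alexa 594 FP read.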
Tau fluor counter = counter-screen for tau fibril formation inhibitors; tau K18 P301L Alexa594 fluorescence, heparin fibrillization; Potency, µM (highest dose often 57.7 µM); 280,000 compounds, 0.93% hits; AID 1463; further: nearly all actives have a fitted effect of over 55% in size
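Human tau K18 P301L (15 uM unlabeled, 0.24 uM Alexa 594-labeled) in 100 mM sodium acetate pH 7 with 20 uM heparin, 6 hr at 37 C. ThT 30 uM added, 1 hr ambient; Alexa 594 FP and total fluorescence read at 555/632 nm.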
Tau ThT inhib = blocks human tau fibril formation measured by thioflavin T | Potency, µM (doses to about 57.4 µM), usual class: inhibitors | recombinant tau K18 P301L (four-repeat tau fragment), heparin-induced fibrillization, ThT fluorescence | P10636 | 270,000 compounds, 2.1% hits; further: nearly all actives have a fitted effect of over 55% in size
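K18 P301L tau (15 uM + 0.24 uM Alexa 594-tagged), heparin 20 uM, NaOAc pH 7, 6 h 37 C; ThT 30 uM, 1 h RT, ex 450/em 510 nm.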
Numbers stand for hits; . = inactive; ? = inconclusive; / = not tested or not shown; ! = a repeat was not active; [ ] = another dose, or the depositor's remark. This is a sample that favours compounds with a hit; in the whole collection about 6% have one here. The call rests on the fitted dose curve; in most records, active means well fitted curve in the direction sought with a large enough effect; inconclusive means small, poorly fitted or top-dose-only effect, or another doubt; inactive means no such curve, though single readings can be large; an effect the other way counts as inactive or inconclusive.

SMILES	Sfp PPTase inh	VDR inh	PLK1 PBD block	Tau FP inhib	Tau fluor counter	Tau ThT inhib
COCCNC(=S)Nc1cccc2cnccc12	.	.	.	.	.	.
COc1ccc(NC(=O)c2nc(SCc3ccccc3F)ncc2Cl)cc1	/	.	/	?	.	.
Cc1ccc(-c2cc(C(=O)N3CCN(S(=O)(=O)c4ccc(Br)s4)CC3)[nH]n2)c(C)c1	/	.	/	.	.	.
Fc1ccccc1Nc1n[nH]c(=S)s1	50µM	.	30µM	.	.	.
CC1=C(C(=O)OCC(C)C)C2(O)C(=O)c3ccccc3C2(O)N1 (stereo not given)	.	.	.	?	.	7.94µM
Nn1c(SCc2cn3ccccc3n2)nnc1-c1ccncc1	.	.	.	.	.	.
Cc1cc(O)c(C=O)c2c1C(=O)Oc1c(CO)c(O)c3c(c1O2)C(O)OC3=O (stereo not given)	14µM	18µM	7.5µM	16µM	?	?
CCOC(=O)c1c(NC(=O)c2cc(-c3ccc(OC)cc3)on2)sc(C)c1C	/	?	/	.	.	?
O=Nc1c(-c2c(O)[nH]c3ccccc23)[nH]c2ccccc12	.	.	/	?	16µM[quencher]	2.8µM
COc1ccc(C)c2sc(N(Cc3cccnc3)C(C)=O)nc12	/	.	/	?	.	.
CCOc1ccc(NC(=O)c2c(NC(=O)c3ccccc3Br)sc3c2CCC(C)C3)cc1 (stereo not given)	/	40µM	/	?	.	14µM
COc1ccc(Nc2c([N+](=O)[O-])ccc3c2=NC2(CCCCC2)N=3)cc1	.	.	.	?	?	16µM
Cc1ccc(S(=O)(=O)N(C)C[C@@H]2Oc3ccc(NS(C)(=O)=O)cc3CC(=O)N([C@H](C)CO)C[C@@H]2C)cc1	/	.	.	/	/	/
O=[N+]([O-])c1ccc(/C=N/N=C/c2ccc([N+](=O)[O-])o2)o1	.	.	.	?	?	12.6µM
CC(=O)Nc1ccc(S(=O)(=O)N2CCC(c3nnc(-c4ccc(C)cc4)o3)CC2)cc1	50µM	.	.	.	?	.
CC/C(=C/c1sc2ccccc2[n+]1CC)SC	.	.	.	.	.	.
COc1ccc2[nH]c3c(c2c1)CCN1C(=O)C(CC(=O)NCc2ccc(OC)c(OC)c2)C[C@H](C(=O)N2CCOCC2)[C@@]31CCC1CCCC1 (stereo not given in full)	/	?	18.9µM	/	/	/
COc1cccc(/C=N/Nc2ncnc(Cl)c2N)c1O	.	.	.	.	.	?
CCN1C(=O)/C(=C\N(C)C)NC1=S	.	.	.	.	.	.
CC(C)C(=O)N1CCC1(C)C(=O)Nc1ccccc1OC(F)F (stereo not given)	/	/	.	/	/	/
Cc1ccc(/C=N/Nc2cccc3cccnc23)c(O)c1	44.7µM	.	.	.	.	.
COc1ccc(S(=O)(=O)N2c3ccccc3OCC2CC(=O)O)cc1 (stereo not given)	.	?	21.2µM	/	/	/
CC(=NNC(=O)c1cccc(S(=O)(=O)N2CCCC2)c1)c1ccccc1	/	.	.	/	/	/
CCN1C(=O)c2cccc3cccc1c23	16µM	.	21µM	.	.	.
O=c1[nH]c2ccc(NCc3ccc(-c4ccccc4F)o3)cc2[nH]1	/	.	/	?	?	?
SMILES	Sfp PPTase inh	VDR inh	PLK1 PBD block	Tau FP inhib	Tau fluor counter	Tau ThT inhib
COCCn1c(C)cc(C2=NNC(=Nc3ccc(OC)cc3)SC2)c1C	50µM	.	?	.	.	?
CC1(C)CC(=O)C(C=NCCN2CCOCC2)=C(O)C1	.	.	.	.	.	.
Cc1ccc(CNC(=O)CCS(=O)(=O)c2cc3c(cc2Cl)NC(=O)CO3)cc1	.	?	26.7µM	.	.	?
O=C(COC(=O)c1cccnc1Cl)c1ccc(F)cc1	.	.	.	.	.	.
NC(C(=O)O)c1ccc(P(=O)(O)O)cc1 (stereo not given)	56µM	.	/	.	.	.
Cc1cc(C(F)(F)F)c(C#N)c(SCC(=O)Nc2nc3ccccc3s2)n1	.	.	.	.	.	.
O=C(NCc1ccco1)c1ccc(C(=O)NCc2ccco2)cc1	/	.	.	/	/	/
COc1cccc(OC)c1-c1nn2c(-c3n[nH]c4c3CCC4)nnc2s1	/	.	/	/	/	/
CCOc1ccc(CCNc2ncnc3onc(C)c23)cc1OCC	/	.	/	.	.	.
Cn1ncc(Cl)c1C(=O)Nc1nc2ccc(Cl)cc2s1	.	.	17µM	.	.	?
CCOCc1nnc(NC(=O)COC)s1	50µM	.	.	?	.	.
Cc1ccc(/C=C/c2onc(C)c2S(=O)(=O)N2CCC(C(=O)NCC(C)c3ccccc3)CC2)cc1 (stereo not given)	/	.	/	.	.	.
COc1cc(/C=C(\C#N)C(=O)NCc2ccccc2)ccc1OCc1ccc(C(=O)O)cc1	.	?	19µM	.	.	.
Cn1cccc1C1NC(=O)c2c(sc3c2CCC(C(C)(C)C)C3)N1 (stereo not given)	.	.	.	.	.	?
CCNC(=S)NNc1nc(N2CCOCC2)nc(N2CCOCC2)n1	14µM	.	.	.	.	.
Cc1sc2ccccc2[n+]1CC(=O)c1ccccc1	?	28µM	21µM	/	/	/
CN(c1ccccc1)c1ccc(/C=C(\C#N)c2nnc3n2CCCCC3)cc1[N+](=O)[O-]	.	?	.	.	?	14.1µM
COc1ccc(-c2n(Cc3ccccc3)c3ccccc3[n+]2Cc2ccccc2)cc1	.	.	.	.	.	.
C/C=C/c1ccc2oc(-c3ccc(O)cc3)c(C)c2c1	.	.	/	?	14.1µM[quencher]	17.8µM
CC(/C=C/c1ccco1)=N\NC(=O)c1cc(C)[nH]n1	18µM	.	.	.	.	?
CCOc1ccccc1NC(=O)CN1C(=O)COc2ccc(S(=O)(=O)NC3CCCC3)cc21	/	.	/	.	.	.
Cc1c(C(=O)OCC(=O)Nc2c(C)n(C)n(-c3ccccc3)c2=O)cccc1[N+](=O)[O-]	.	.	21µM	.	.	.
O=C(NCCc1c[nH]c2ccccc12)/C(=C\c1cccs1)NC(=O)c1ccccc1	.	.	27µM	.	.	.
CCN(c1ccccc1)S(=O)(=O)c1nnc(NC(=O)COc2ccccc2F)s1	/	.	/	?	.	4.5µM
Nc1cc2c3ccccc3ccc2c2ccccc12	/	?	.	/	/	/
SMILES	Sfp PPTase inh	VDR inh	PLK1 PBD block	Tau FP inhib	Tau fluor counter	Tau ThT inhib
COCCCCCCCCCCCC(=O)O	.	.	/	.	.	.
CCC(CC)C(=O)Nc1nnc(S(=O)(=O)N2c3ccccc3CC2C)s1 (stereo not given)	.	.	.	.	.	14µM
O=c1cc(CN2CCOCC2)c2ccc(O)c(O)c2o1	45µM	.	.	/	/	/
CCOc1cc(OCC)cc(C(=O)N2CCC[C@H]2C(=O)N2CCC[C@H]2C(=O)N[C@@H](C)c2ccccc2)c1	/	/	.	/	/	/
Cc1ccc(C)c(NS(=O)(=O)c2cc3c(cc2Cl)NC(=O)CO3)c1	/	.	/	.	14.1µM[quencher]	.
CCCS(=O)(=O)N1CCN(C2CCC(C)CC2)CC1 (stereo not given)	.	.	.	.	.	.

Screening results (PubChem BioAssay)
